In the supplement of paper PMC3334620:
Whole data set: some 33,000 sequences, median “E-score (-0.5 to 0.5)” near -0.012, cut for the highest 2% near 0.27. The sample as a whole holds a higher share of the highest values than the screen did.

Each sequence was assayed against T1, Vhr1 (UniProt P40522) (assay: PBM E-score (8-mer binding enrichment) (E-score (-0.5 to 0.5)); higher = stronger / more preferred TF binding). Conditions: protein concentration: 200 nM; construct: GST-full length.
T1 sequence: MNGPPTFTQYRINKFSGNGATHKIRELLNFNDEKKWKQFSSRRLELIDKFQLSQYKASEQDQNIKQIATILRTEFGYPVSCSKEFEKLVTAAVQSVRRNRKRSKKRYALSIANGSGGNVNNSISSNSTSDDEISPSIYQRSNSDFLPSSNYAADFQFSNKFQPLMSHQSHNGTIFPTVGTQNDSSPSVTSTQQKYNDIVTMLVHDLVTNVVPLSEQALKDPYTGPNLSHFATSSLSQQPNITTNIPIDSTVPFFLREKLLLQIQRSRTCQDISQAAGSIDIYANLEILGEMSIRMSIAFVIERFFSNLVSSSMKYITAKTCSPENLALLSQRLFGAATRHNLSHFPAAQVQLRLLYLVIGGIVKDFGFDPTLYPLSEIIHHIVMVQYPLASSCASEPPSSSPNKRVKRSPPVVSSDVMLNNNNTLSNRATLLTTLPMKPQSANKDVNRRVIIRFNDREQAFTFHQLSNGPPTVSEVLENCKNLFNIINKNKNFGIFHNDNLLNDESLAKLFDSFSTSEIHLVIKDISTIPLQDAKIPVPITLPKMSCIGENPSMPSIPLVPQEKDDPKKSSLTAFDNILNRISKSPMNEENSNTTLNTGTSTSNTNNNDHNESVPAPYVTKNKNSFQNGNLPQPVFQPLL
Procedure: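 Universal 'all 10-mer' protein binding microarrays (Agilent AMADID 015681) probed with GST-tagged S. cerevisiae TFs (full-length or DBD) made by in vitro transcription/translation (PURExpress), about 100-200 nM. Bound TF was detected with fluorescent anti-GST. Each ungapped 8-mer (which stands for itself and its reverse complement) is scored by the PBM enrichment score (E-score), a modified Wilcoxon-Mann-Whitney statistic from -0.5 to +0.5, computed with the Universal PBM Analysis Suite. Scale: above 0.35 generally sequence-specific binding.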

Sequence | PBM E-score
ATGAGTGC | 0.0758
CATCATAC | 0.216
GAAGAGTC | 0.194
AATAATCA | 0.203
GTAGCGAA | -0.027
GACTCAAC | 0.42
CTGGTAAC | 0.0684
CTGAATCA | 0.402
AACACAGC | 0.229
GTCAGTCA | 0.267
ACTATGAA | 0.0955
AATCATGG | 0.387
CAAGCTCG | 0.0842
TAGTCGAA | 0.0212
CCACCAAA | 0.0455
ACTGGCCT | -0.135
CTGCACAC | 0.045
TCTGCCCA | -0.179
CTAGTTGA | 0.202
CACCCGCC | 0.329
AGTCACGG | 0.417
ATAGGAAG | 0.0182
AACTGGCT | -0.204
GATTATAC | 0.213
TGACAACA | 0.115

Sequence | PBM E-score
CAGTCGCA | 0.0715
AGGCACAT | 0.0884
ATGGGCTC | 0.272
CAATCCTG | 0.122
CTCTTCAG | -0.0887
AGTCGCAG | 0.24
GAATTTGC | -0.0954
ATCAATCA | 0.248
AATGCTCA | 0.021
GAATTAGA | -0.172
AGAAGATG | -0.183
ATCACCCA | 0.223
GAGTGTAA | 0.0325
ATGAGTAC | 0.347
CCAACAGA | -0.0653
GAGGGTGA | 0.153
AATCATCC | 0.405
TCAGAACA | 0.00034
CGAAGAAC | 0.0807
TAGTCACA | 0.394
CGATCGCA | 0.178
CGCGATTA | 0.162
AACGAGCA | -0.0591
AATCATCG | 0.334
CACAGACG | 0.104

Sequence | PBM E-score
ATGATTTA | 0.295
GTCCAGCA | -0.0682
ACATGAGA | 0.273
GAGTCGTA | 0.405
CAAGACTG | -0.0294
ATTTTGCC | -0.15
GGCTATGA | 0.0249
AGGCAAAG | -0.192
GCGTCAGC | -0.256
GGTCACAC | 0.0719
CTCTTGGA | 0.0822
TGTCATAA | -0.0558
GGGCGTGA | 0.297
ATCACATA | 0.19
ACTCGCCT | 0.0445
ACACATGG | 0.215
CAGCCAGG | 0.0621
CCATTCGA | -0.172
GAGGGCAC | -0.205
CATTCCGA | 0.0348
AACGAAGG | -0.252
CTACTCAA | 0.113
GATTCTCA | 0.078
TCTTTCCA | -0.157
CCTCCGAC | -0.0621

Sequence | PBM E-score
CACACACG | 0.272
ATATTTAG | -0.00388
ATAGTCAT | 0.411
ATCGGTGA | 0.181
CCGGAGGC | -0.141
AAGTCAAT | 0.0223
GACCCTAA | -0.109
GTGCGAAC | -0.037
AGGTGACT | 0.425
AGGTCGTA | 0.107
ACAGGCGC | -0.173
CGAGCTCC | -0.102
GGCTGCCA | 0.181
CTGCACAA | -0.0636
GCGAATCC | 0.0147
CATCATGA | 0.276
ATCTCATC | 0.0646
AAGAGTTG | -0.154
ATAGTCAG | 0.333
CACTACCA | 0.208
AACAGACA | 0.285
CTCTCATC | -0.131
GCTTAAAA | -0.0463
CATGTTCG | 0.0242
GCCCTCCA | -0.133

Sequence | PBM E-score
CTCACGCC | 0.239
ATTGAGTA | 0.308
GTGGGACA | 0.0875
AGTCACAC | 0.415
CAACCGCA | 0.0762
AGTACTCA | 0.171
ATTTTGGG | -0.177
CCTAGTCC | -0.0886
CAGAATGA | 0.0955
CCATAGGC | -0.172
CATGACTA | 0.458
AGGGTCGA | 0.158
ACCCACTC | 0.282
CATGTATC | 0.18
ATTCAGCG | -0.0101
TATGGAGA | -0.137
AGACACCG | 0.21
TAATCATA | 0.314
AACTCGGA | 0.0616
GGTAGCGA | -0.0248
ACGCTCCT | -0.065
ATCACTGA | 0.136
TAATCAAA | 0.101
AAGCTGCA | -0.00033
ACTGGGGA | -0.0871

Sequence | PBM E-score
ACGGTAGT | 0.125
CTGCAGAA | 0.0335
ATCTTAGG | -0.132
ACATGACG | -0.0758
CGTCAGCC | 0.044
GGGATTTA | -0.29
GATTCGCC | 0.105
ATCGTCAT | 0.134
GGAAGTCA | 0.282
AACTCCGC | -0.0635
CGCGGGCA | 0.287
GCGGGGGA | -0.0987
CGGAGCGA | 0.0369
AACCCACA | 0.168
ACAAGTGA | -0.154
CAAACGAG | 0.0174
ATAGTCGC | 0.243
CTTGAGTA | 0.0408
GTTAGTTA | 0.137
CTGATGAC | 0.19
ACTACAAT | 0.277
ACACGACA | 0.0664
CAGGACAC | 0.135
GTCATCAC | 0.229
ATCGTCTA | 0.0131

Sequence | PBM E-score
AGTCAACC | 0.373
ACCCATAG | 0.0609
CAGTCATC | 0.419
GAGAAAGA | -0.167
ATACTGCA | 0.234
ATAGGCCG | -0.229
ACAGGTCC | -0.195
AGTCATAA | 0.344
ACCATGAT | 0.219
AGAGAAGA | -0.148
GGCTGGTA | 0.0349
CTGATACA | 0.0817
CCACACTC | -0.0226
GCCACCAC | -0.0307
ATGATATG | 0.315
CGTAATCA | 0.273
ATTGTGAA | -0.0037
AAAAGCGC | -0.137
AGACTGTG | -0.0209
AAACCATA | 0.0822
AGGACTCA | 0.376
GCATTCCA | -0.177
AGTTAGGC | -0.144
ACTCACCG | 0.309
CCCGTGAA | -0.0611
